Inconclusive results are not listed. A structure can be active in one record and inactive in another. Activity calls are given as the source filed them. The calls were made as follows: active = hit-call score of the fitted dose curve at least 0.9, where 1 is the maximum; inconclusive = response in the unintended direction; inactive = score below 0.9.

This test can be described thus: ATG_M_06_TRANS: Attagene TRANS-FACTORIAL HepG2 Assay for M06 Transcription Factor (Internal Marker) (AID 2282983).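 As to AC50: potency for rise in reporter mRNA above DMSO baseline.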 Conditions: HepG2 Attagene TRANS M06 internal marker reporter. As for the experimental part: ATG_TRANS is a cell-based, multiplexed-readout assay that uses HepG2, a human liver cell line, with measurements taken at 24 hours after chemical dosing in a 24-well plate.ATG_M_06_TRANS is one of 30 assay component(s) measured or calculated from the ATG_TRANS assay. It is designed to make measurements of mRNA induction, a form of inducible reporter, as detected with fluorescence intensity signals by Reverse transcription polymerase chain reaction (RT-PCR) and Capillary electrophoresis technology.Data from the assay component ATG_M_06_TRANS was analyzed into 1 assay endpoint. This assay endpoint, ATG_M_06_TRANS, was analyzed in the positive analysis fitting direction relative to DMSO as the negative control and baseline of activity. Using a type of inducible reporter, measures of mRNA for gain-of-signal activity can be used to understand the background control at the transcription factor-level as they relate to the gene . Furthermore, this assay endpoint can be referred to as a secondary readout, because this assay has produced multiple assay endpoints where this one serves a background control function. To generalize the intended target to other relatable targets, this assay endpoint is annotated to the background measurement intended target family, where the subfamily is internal marker.
Human liver HepG2 cells are transiently transfected with multiple reporter transcription units (MRTUs) in 6-well plates using FuGene 6 reagent (Roche; 3 ml FuGene/1 mg DNA). The MRTU constructs are regulated by a cis-regulating element (promoter). […] A major difference between the CIS and TRANS system is that in CIS activities of endogenous TFs are measured, whereas the TRANS assay evaluates changes in activities of exogenous, chimeric NR-Gal4 proteins. […] At the end of 24 hour incubation, total RNA was isolated using TriZol reagent (Invitrogen). The isolated RNA is then reverse-transcribed using oligo(dT) primer and Mo-MLV reverse transcriptase (Invitrogen) with DNAse I (Ambion) treatment for 30 min. The one-tenth of the produced cDNA was amplified by PCR using Taq DNA polymerase (Invitrogen) and two reporter sequence-specific primers. The PCR products were fluorescently labeled by primer extension with 6-arboxyfluorescein (6-FAM) 5'-labeled reporter sequence-specific primer (2 min at 95 C, 20 s at 68 C and 10 min at 72 C) and these products were digested with 5U of HpaI (New England Biolabs) for 2h at 37 C. The fragments were purified using Qiaquick PCR columns (Qiagen), analyzed on an ABI 3130xL genetic analyzer (Applied Biosystems) with peak positions identified by using a set of X-rhodamine (ROX)-labeled MapMarker1000 molecular weight standards (BioVentures). The raw capillary electrophoresis data was processed using Attagraph software (Attagene).
`CC(=O)S[C@@H]1CC2=CC(=O)CC[C@]2(C)[C@H]2CC[C@@]3(C)[C@@H](CC[C@@]34CCC(=O)O4)[C@H]12`: the compound was classed as inactive.
For the compound `S=C([S-])NCCNC(=S)[S-].[Mn+2]`, the result was inactive.
Turning to `CCCCC(CC)COC(=O)c1ccccc1C(=O)O` (stereo not given), the outcome was inactive.
On the same count and under the same terms, under `C[C@]12CC[C@@H]3c4ccc(O)cc4C[C@@H](CCCCCCCCCS(=O)CCCC(F)(F)C(F)(F)F)[C@H]3[C@@H]1CC[C@@H]2O` (stereo not given in full) stands “inactive”.
On to `CCCCOCCOCCOCc1cc2c(cc1CCC)OCO2`, for which the outcome was inactive.
On the same count and under the same terms, the value for `S=C(S)NCCNC(=S)S.[Mn+2].[S-]C([S-])=NCCN=C([S-])[S-].[Zn+2]` was “inactive”; that for `O=C(c1ccc(O)cc1O)c1ccc(O)cc1O` was “inactive”; that for `CN(C)C(=O)Nc1ccc(Cl)c(Cl)c1` was “inactive”.
`CSC(=O)c1cccc2nnsc12`: the call was inactive.
As for `CCCCCCC(C)OC(=O)COc1nc(F)c(Cl)c(N)c1Cl` (stereo not given), the compound was classed as inactive.
`CCNc1nc(N)nc(Cl)n1`: the compound was called inactive.
On the same count and under the same terms, the value for `COCCO` was “inactive”.
As to `CC(=O)[C@H]1CC[C@H]2[C@@H]3CCC4=CC(=O)CC[C@]4(C)[C@H]3CC[C@]12C`, the outcome was inactive.
Usually AC50 stands for the concentration giving half of the maximal activity seen. For the compound `CC(C)CCCCCCc1ccc(O)cc1`, the concentration at half-maximal activity (AC50) was 50.3 µM (active) and the outcome was inactive.
`C[C@]12C[C@H](O)[C@H]3[C@@H](CCC4=CC(=O)CC[C@@]43C)[C@@H]1CC[C@@H]2C(=O)CO`: the compound was called inactive.
On the same count and under the same terms, the value for `CCOC(=O)COc1cc(-n2ncc(C(F)(F)F)c(C)c2=O)c(F)cc1Cl` was “inactive”; that for `COC(=O)CSc1cc(N=c2sc(=O)n3n2CCCC3)c(F)cc1Cl` was “inactive”; that for `CCOC(=O)NCCOc1ccc(Oc2ccccc2)cc1` was “inactive”.
Regarding `N#CSCSc1nc2ccccc2s1`, the compound was classed as inactive.
Consider `COC(=O)c1ccc(CNS(C)(=O)=O)cc1S(=O)(=O)NC(=O)Nc1nc(OC)cc(OC)n1`, for which the compound was classed as inactive.
The same measure, in the same setting: the value for `CCC(O)=C1C(=O)CC(C(=O)O)CC1=O` (stereo not given) was “inactive”.
On to `C#CCOC(=O)[C@@H](C)Oc1ccc(Oc2ncc(Cl)cc2F)cc1`, for which the compound was called inactive.
For `COC(=O)c1c(Cl)nn(C)c1S(=O)(=O)NC(=O)Nc1nc(OC)cc(OC)n1`, the compound was classed as inactive.
In the case of `C#C[C@]1(O)CC[C@H]2[C@@H]3CCC4=CC(=O)CC[C@@H]4[C@H]3CC[C@@]21CC`, the compound was classed as inactive.
Regarding `CCCN(CCC)C(=O)SCC`, the outcome was inactive.
Same read-out and setting: the value for `c1ccc2[nH]c(-c3cscn3)nc2c1` was “inactive”; that for `CC(C)(c1ccc(O)cc1)c1ccc(O)cc1` was “inactive”.
With `COC(=O)c1ccccc1C(=O)O`, the call was inactive.
As to `COC(=O)c1ccc(I)cc1S(=O)(=O)NC(=O)Nc1nc(C)nc(OC)n1`, the compound was called inactive.
Turning to `CCCN(CCC)c1c([N+](=O)[O-])cc(C(F)(F)F)c(N)c1[N+](=O)[O-]`, the result was inactive.
On the same count and under the same terms, under `CCSC(=O)N(CC(C)C)CC(C)C` stands “inactive”; under `CC(C)(C)[C@@H](O)[C@@H](Cc1ccc(Cl)cc1)n1cncn1`, “inactive”.
For `O=C(c1ccccc1)C1CCCCC1`, the call was inactive.
In the case of `COc1nc(C)nc(NC(=O)NS(=O)(=O)c2ccccc2OCCCl)n1`, the call was inactive.
Same read-out and setting: the value for `CCN(CC)C(=O)c1cccc(C)c1` was “inactive”; that for `N[C@@H](Cc1cc(I)c(Oc2ccc(O)c(I)c2)c(I)c1)C(=O)O` was “inactive”; that for `CCCOC(=O)c1ccc(C(=O)OCCC)nc1` was “inactive”.
As for `Oc1ccc(C(c2ccc(O)cc2)C(Cl)(Cl)Cl)cc1`, the compound was called inactive.
The same measure, in the same setting: the value for `c1ccc(Nc2ccccc2)cc1` was “inactive”.

(Values after PubChem BioAssay (EPA / NIEHS).)
